Values joined by “and” are separate entries in the source; they are usually repeats but may differ in a detail not shown here. Equal entries are not always repeated. Records with an inconclusive call do not appear. Entries that show only a call come without a potency. A structure can be active in one record and inactive in another. Active and inactive are the calls of the source. Unless noted, calls come from the whole dose curve; as a rule, active = well fitted curve in the direction sought with a large enough effect in the repeat runs; inconclusive = weak or mixed curves; inactive = no such curve, though single readings can be large; an effect the other way counts as inactive or inconclusive.
What was measured:
[1] = A CellTox Green Cytotoxicity Assay to monitor cytotoxicity in HepG2 cells - 8 hour (AID 1224890); note: nearly all actives have a fitted effect of over 45% in size
How it was run: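 Real-time cytotoxicity: fluorescence of a cell-impermeant cyanine dye binding DNA of dead HepG2 cells, measured repeatedly (0–40 h) during compound exposure at 37 C. Cells seeded 600/well with reagent, dosed after 5 h.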

[2] = qHTS assay to identify small molecule antagonists of the estrogen receptor alpha (ER-alpha) signaling pathway using the BG1 cell line in the presence of 0.1 nM 17-beta-estradiol - cell viability counter screen (AID 1259241); note: nearly all actives have a fitted effect of over 40% in size
How it was run: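 Cells were plated and left 24 hr, compounds in DMSO were pinned in, 17beta-estradiol was added to 0.1 nM final, and after 22 hr CellTiter-Fluor reagent was added for 30 min before fluorescence was read.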

[3] = qHTS assay to identify small molecule antagonists of the androgen receptor (AR) signaling pathway using the MDA cell line in the presence of 0.5 nM R1881 - cell viability counter screen (AID 1259242); note: nearly all actives have a fitted effect of over 45% in size
How it was run: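 Live-cell protease activity was measured by CellTiter-Fluor fluorescence after 30 min. Before that, MDA-kb2 MMTV-luciferase cells had 16 hr at 37C without CO2, exposed to test compounds and 0.5 nM R1881 final.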

[4] = target: Estrogen receptor (Homo sapiens) (UniProt P03372); assay: qHTS assay to identify small molecule antagonists of the estrogen receptor alpha (ER-alpha) signaling pathway using the BG1 cell line in the presence of 0.1 nM 17-beta-estradiol (AID 1259244); note: nearly all actives have a fitted effect of over 50% in size
How it was run: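 Luciferase luminescence (ONE-Glo, 30 min at room temperature) was read after 22 hr at 37C exposure to compounds plus 17beta-estradiol at 0.1 nM final. Cells were VM7Luc4E2 with endogenous ER-alpha and an ERE-driven luciferase, pre-cultured 5 days in hormone-depleted medium.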

[5] = qHTS assay to identify small molecule phospholipidosis (PLD) inducers (AID 1259344; active = well fitted curve in the direction sought with a large enough effect; an effect the other way counts as inactive or inconclusive; note: potency is the fitted concentration of half-maximal effect)
How it was run: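 Read-out is LipidTOX Red fluorescence (ex 595/em 615) imaged in HepG2 cells after 24 h compound exposure at 37 C, with Hoechst nuclear counterstain (ex 352/em 461) allowing per-cell normalisation.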

[6] = qHTS assay to identify small molecule HDAC inhibitors (AID 1259364); note: top concentration of the series differs between compounds; nearly all actives have a fitted effect of over 45% in size
How it was run: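 Luminescence read after 30 min room-temperature HDAC-Glo incubation measures cellular class I/II HDAC activity. Compounds were applied for 2 hr at 37 C to HCT-116 wild-type cells seeded the day before.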

[7] = qHTS assay to identify small molecule HDAC inhibitors - cell viability counter screen (AID 1259365); note: series mostly up to about 92 µM; nearly all actives have a fitted effect of over 50% in size
How it was run: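 Counter screen in wild-type HCT-116 cells: compounds dissolved in DMSO are pin-transferred onto overnight-plated cells and left 2hr at 37C. ATP-based CellTiter-Glo luminescence then measures viable cells.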

[8] = qHTS assay to identify small molecule antagonists of the sonic hedgehog signaling (Shh) pathway - cell viability counter screen (AID 1259367); note: nearly all actives have a fitted effect of over 55% in size
How it was run: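 Fluorescence read-out (CellTiter-Fluor, 1 hr at 37C) taken after 23 hr compound treatment of 3T3 Gli1-Luc cells stimulated with conditioned medium. Cells were seeded at 2,000 per well and pre-incubated 4 hr.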

[9] = qHTS assay to identify small molecule agonists of the sonic hedgehog signaling (Shh) pathway (AID 1259368; calls by dose curve;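 note: NIH/3T3-derived 3T3Gli1-Luc cells carrying a stable Gli1-driven firefly luciferase reporter; series mostly up to about 92 µM; nearly all actives have a fitted effect of over 15% in size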)
How it was run: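 Luminescence was read after 30 min at room temperature with luciferase reagent. Before that, 3T3Gli1-Luc cells (NIH/3T3 clone, stable Gli1-Luc reporter; 2,000/well) were exposed to compounds for 24 hr at 37C, 5% CO2, compounds being added 4 hr post-plating.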

[10] = qHTS assay to identify small molecule agonists of the androgen receptor (AR) signaling pathway in the presence of an antagonist - cell viability counter screen (AID 1259379);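 note: MDA-kb2 human breast cancer cells carrying an MMTV luciferase reporter; series mostly up to about 92 µM; nearly all actives have a fitted effect of over 25% in size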
How it was run: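 Cytotoxicity counter-screen run in the same wells as the nilutamide-challenged (3.0 µM final) AR agonist assay in MDA-kb2 cells. Compounds tested at 15 concentrations for 16 h, 37 °C without CO2; CellTiter-Fluor fluorescence read.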

[11] = qHTS assay to identify small molecule agonists of the estrogen receptor beta (ER-beta) signaling pathway - cell viability counter screen (AID 1259380); note: nearly all actives have a fitted effect of over 30% in size; note: potency is the fitted concentration of half-maximal effect
How it was run: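 Cell viability counter screen: CellTiter-Glo luminescence (30 min, room temperature) measured in the same wells as the beta-lactamase readout, after 16 hr compound exposure at 37C of ER-beta-bla HEK293T cells in 2% charcoal-stripped FBS medium.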

[12] = qHTS assay to identify small molecule antagonists of the estrogen receptor beta (ER-beta) signaling pathway - cell viability counter screen (AID 1259382); note: series mostly up to about 92 µM; nearly all actives have a fitted effect of over 55% in size
How it was run: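 Cytotoxicity was measured in the same wells by CellTiter-Glo luminescence after 30 min at room temperature. Cells were ER-beta-bla HEK293T in charcoal-stripped serum, given compound together with 1 nM E2 and incubated 16 h at 37C.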

[13] = target: Estrogen receptor (Homo sapiens) (UniProt P03372); assay: qHTS assay to identify small molecule agonists of the estrogen receptor alpha (ER-alpha) signaling pathway in the presence of an antagonist (AID 1259383; calls by dose curve; note: top concentration of the series differs between compounds; nearly all actives have a fitted effect of over 15% in size)
How it was run: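 Agonist-mode confirmation run in the presence of 10.0nM (final) ICI-182,780 antagonist. The reporter was ERE-driven luciferase in VM7Luc4E2 cells, grown in charcoal-stripped serum. Cells were exposed to 15-concentration compound series for 22hr, then ONE-Glo luminescence was read.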

[14] = qHTS assay to identify small molecule agonists of the sonic hedgehog signaling (Shh) pathway - cell viability counter screen (AID 1259366); note: nearly all actives have a fitted effect of over 50% in size
How it was run: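 Cells are plated at 2,000 per well and left 4hr at 37C, 5% CO2 before compound addition. After 23hr of treatment, CellTiter-Fluor reagent is added for 1hr at 37C and fluorescence is measured.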

[15] = qHTS assay to identify small molecule agonists or antagonists of the thyroid stimulating hormone receptor (TSHR) signaling pathway - wild type cell line counter screen (AID 1259384; calls by dose curve)
How it was run: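 Wild-type Hek293 cells, 800/well, 18 h at 37C, then compound with Ro20-1724 for 30 min RT. cAMP by HTRF (cAMP-d2/anti-cAMP cryptate), 1 h RT, fluorescence read. 15 concentrations, triplicates.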

[16] = target: Estrogen receptor beta (Homo sapiens) (UniProt Q92731); assay: qHTS assay to identify small molecule agonists of the estrogen receptor beta (ER-beta) signaling pathway (AID 1259377; active = well fitted activation curve with a large enough effect in the signal ratio in the repeat runs, not every such curve was filed as active; the % refers to the signal ratio; note: potency is the fitted concentration of half-maximal effect)
How it was run: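 Agonist mode cell assay in GripTite HEK293T cells expressing an ER-beta fusion that drives beta-lactamase from an Upstream Activator Sequence; 16 hr compound exposure at 37C, then 2 h LiveBLAzer B/G FRET substrate at room temperature, fluorescence read-out.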

[17] = qHTS assay to identify small molecule antagonists of the sonic hedgehog signaling (Shh) pathway (AID 1259369; calls by dose curve; note: nearly all actives have a fitted effect of over 45% in size; note: potency is the fitted concentration of half-maximal effect)
How it was run: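 Antagonist mode: compound added to 3T3 Gli1-Luc cells followed by conditioned-medium stimulation, 24 h at 37 C, 5% CO2. Inhibition taken as loss of Gli1-driven luciferase luminescence.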

[18] = target: Estrogen receptor beta (Homo sapiens) (UniProt Q92731); assay: qHTS assay to identify small molecule antagonists of the estrogen receptor beta (ER-beta) signaling pathway (AID 1259378; active = well fitted inhibition curve with a large enough effect in the signal ratio in the repeat runs, not every such curve was filed as active; the % refers to the signal ratio)
How it was run: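 ER-beta-UAS-bla HEK293T cells in 2% charcoal-stripped FBS medium treated with compound plus 1nM final 17-beta-estradiol for 16 hr at 37C. Beta-lactamase reporter read by FRET substrate fluorescence after 2 hours at room temperature.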

[19] = target: Androgen receptor (Homo sapiens) (UniProt P10275); assay: qHTS assay to identify small molecule antagonists of the androgen receptor (AR) signaling pathway using the MDA cell line in the presence of 0.5 nM R1881 (AID 1259243); note: nearly all actives have a fitted effect of over 50% in size
How it was run: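 Luminescent reporter readout (ONE-Glo, 30 min, room temperature) after 16 hr co-treatment of MDA-kb2 cells with test compounds and 0.5 nM R1881 final, at 37C without CO2. The MMTV-driven luciferase responds to both AR and GR.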

[20] = target: Androgen receptor (Homo sapiens) (UniProt P10275); assay: qHTS assay to identify small molecule agonists of the androgen receptor (AR) signaling pathway in the presence of an antagonist (AID 1259381; calls by dose curve; note: nearly all actives have a fitted effect of over 15% in size)
How it was run: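 Agonist-mode confirmation run against 3.0 uM final nilutamide: compounds titrated at 15 concentrations onto MDA-kb2 MMTV-luciferase reporter cells. Luminescence measured with ONE-Glo following 16 hr incubation, 37C, 0% CO2.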

Androgen receptor (Homo sapiens), sequence (P10275 whole entry, looked up): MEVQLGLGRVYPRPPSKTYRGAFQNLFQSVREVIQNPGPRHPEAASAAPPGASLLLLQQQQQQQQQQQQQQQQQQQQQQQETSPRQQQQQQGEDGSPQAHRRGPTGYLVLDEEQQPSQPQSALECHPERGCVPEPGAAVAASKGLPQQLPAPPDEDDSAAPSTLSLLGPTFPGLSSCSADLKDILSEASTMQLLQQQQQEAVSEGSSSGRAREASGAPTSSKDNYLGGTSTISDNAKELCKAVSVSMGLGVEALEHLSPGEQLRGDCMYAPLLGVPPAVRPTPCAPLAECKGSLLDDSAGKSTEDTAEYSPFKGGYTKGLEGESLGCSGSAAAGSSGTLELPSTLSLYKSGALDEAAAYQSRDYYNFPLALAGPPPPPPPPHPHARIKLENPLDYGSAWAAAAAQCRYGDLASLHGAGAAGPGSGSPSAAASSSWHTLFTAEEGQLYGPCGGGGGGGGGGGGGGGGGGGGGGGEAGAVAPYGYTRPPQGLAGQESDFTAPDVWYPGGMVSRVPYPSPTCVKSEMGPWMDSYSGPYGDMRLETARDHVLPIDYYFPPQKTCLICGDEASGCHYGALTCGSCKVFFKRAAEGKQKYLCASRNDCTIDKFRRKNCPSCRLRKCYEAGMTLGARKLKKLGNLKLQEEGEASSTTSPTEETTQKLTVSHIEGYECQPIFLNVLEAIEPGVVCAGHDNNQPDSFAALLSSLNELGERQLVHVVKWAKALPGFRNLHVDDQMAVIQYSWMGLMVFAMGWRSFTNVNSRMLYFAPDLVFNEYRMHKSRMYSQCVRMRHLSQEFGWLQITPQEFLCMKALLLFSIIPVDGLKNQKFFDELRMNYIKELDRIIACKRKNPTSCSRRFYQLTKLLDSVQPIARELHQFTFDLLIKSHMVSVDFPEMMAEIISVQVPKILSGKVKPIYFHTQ
Estrogen receptor beta (Homo sapiens), sequence (Q92731 whole entry, looked up, the tested form may be a part): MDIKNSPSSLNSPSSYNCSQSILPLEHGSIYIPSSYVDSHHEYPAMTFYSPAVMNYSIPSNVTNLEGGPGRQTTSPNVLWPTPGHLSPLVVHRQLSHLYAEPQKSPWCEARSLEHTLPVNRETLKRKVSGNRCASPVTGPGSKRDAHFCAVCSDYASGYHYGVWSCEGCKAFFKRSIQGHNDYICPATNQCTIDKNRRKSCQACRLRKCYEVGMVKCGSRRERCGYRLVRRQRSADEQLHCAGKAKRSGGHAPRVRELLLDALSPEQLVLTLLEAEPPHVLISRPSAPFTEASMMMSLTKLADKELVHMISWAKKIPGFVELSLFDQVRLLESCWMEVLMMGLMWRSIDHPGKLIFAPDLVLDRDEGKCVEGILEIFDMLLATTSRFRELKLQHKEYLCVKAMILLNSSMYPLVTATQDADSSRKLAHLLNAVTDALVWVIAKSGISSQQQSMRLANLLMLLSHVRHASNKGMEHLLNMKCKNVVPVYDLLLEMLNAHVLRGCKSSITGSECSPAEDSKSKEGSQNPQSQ
Estrogen receptor (Homo sapiens), sequence (P03372 whole entry, looked up): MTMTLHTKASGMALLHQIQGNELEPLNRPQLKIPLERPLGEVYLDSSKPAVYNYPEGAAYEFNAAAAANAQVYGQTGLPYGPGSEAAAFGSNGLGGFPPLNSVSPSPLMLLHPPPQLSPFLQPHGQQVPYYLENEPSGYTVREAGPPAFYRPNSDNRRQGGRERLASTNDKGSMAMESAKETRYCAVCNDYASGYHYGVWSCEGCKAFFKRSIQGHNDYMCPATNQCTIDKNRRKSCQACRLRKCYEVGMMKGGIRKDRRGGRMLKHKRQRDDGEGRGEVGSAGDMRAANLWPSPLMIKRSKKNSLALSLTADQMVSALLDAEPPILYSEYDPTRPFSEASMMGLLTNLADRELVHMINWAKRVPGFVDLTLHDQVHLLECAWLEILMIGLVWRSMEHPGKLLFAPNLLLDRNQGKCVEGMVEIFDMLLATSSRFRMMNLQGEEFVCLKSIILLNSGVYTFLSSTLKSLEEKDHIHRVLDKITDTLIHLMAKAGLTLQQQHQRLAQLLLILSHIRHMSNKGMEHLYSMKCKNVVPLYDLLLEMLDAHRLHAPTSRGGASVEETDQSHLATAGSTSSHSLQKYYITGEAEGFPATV

Compound | Potency [1] | outcome [2] | outcome [3] | Potency [4] | Potency [5] | Potency [6] | outcome [7] | Potency [8] | outcome [9] | Potency [10] | Potency [11] | outcome [12] | outcome [13] | Potency [14] | outcome [15] | Potency [16] | Potency [17] | outcome [18] | Potency [19] | outcome [20]
O=C(O)Cc1ccccc1 | inactive | inactive | inactive | inactive | inactive | inactive | inactive | inactive | inactive | inactive | inactive | inactive | inactive |  |  |  |  |  |  | 
CN(C)C(=O)Cl | inactive | inactive | inactive | inactive |  |  | inactive | inactive | inactive | inactive |  | inactive | inactive | inactive | inactive |  |  |  |  | 
C[C@]12CC[C@H](O)CC1=CC[C@@H]1[C@@H]2CC[C@]2(C)C(=O)CC[C@@H]12 | inactive | inactive | inactive | inactive | 10 µM (active) | inactive | inactive | inactive | inactive | inactive |  | inactive |  | inactive |  | 386 nM (active) and 473 nM (active) |  |  |  | 
Cc1cc(Cl)ccc1OC(C)C(=O)O (centres undefined) | inactive | inactive | inactive | inactive |  | inactive | inactive | inactive | inactive | inactive |  | inactive | inactive | inactive |  | inactive | inactive | inactive |  | 
OCC(O)CCl (centres undefined) | inactive | inactive | inactive | inactive |  | inactive | inactive | inactive | inactive | inactive | inactive | inactive | inactive |  | inactive |  | inactive |  |  | 
CNC(=O)O/N=C/C(C)(C)S(C)=O (centres undefined) | inactive | inactive | inactive | inactive |  | inactive | inactive | inactive | inactive | inactive | inactive | inactive | inactive |  | inactive | inactive | 39.1 µM (active) and inactive | inactive |  | 
CCOc1ccc(N)cc1 | inactive | inactive | inactive | inactive |  | inactive | inactive | inactive | inactive | inactive |  | inactive | inactive | inactive |  | inactive | inactive | inactive |  | 
OCc1ccco1 | inactive | inactive | inactive | inactive |  |  | inactive | inactive | inactive | inactive | inactive | inactive | inactive | inactive | inactive | inactive |  | inactive |  | 
Cc1cccc(C)c1N | inactive | inactive | inactive | inactive |  |  | inactive | inactive | inactive | inactive | inactive | inactive | inactive |  |  | inactive | inactive | inactive |  | 
N#CN=C(N)N | inactive | inactive | inactive | inactive |  |  | inactive | inactive | inactive | inactive | inactive | inactive | inactive | inactive | inactive | inactive | inactive | inactive |  | 
C=CCN=C=S | inactive | inactive | inactive | inactive | inactive |  | inactive | inactive | inactive | inactive | inactive | inactive | inactive |  | inactive |  | inactive |  |  | 
CNC(=O)O/N=C(\SC)C(=O)N(C)C | inactive | inactive | inactive | inactive |  | inactive | inactive | inactive | inactive |  | inactive | inactive | inactive | inactive |  | inactive |  | inactive | inactive | inactive
Oc1c(Br)cc(Br)cc1Br | inactive | inactive | inactive | inactive | inactive | inactive | inactive | inactive | inactive | inactive | 21.7 µM (active) and inactive | inactive | inactive |  |  | inactive | inactive |  |  | 
O=[N+]([O-])c1ccc(Cl)cc1 | inactive | inactive | inactive |  |  | inactive | inactive | inactive | inactive | inactive |  | inactive |  | inactive |  | inactive |  | inactive |  | 
O=C(O)c1cc(Oc2ccc(C(F)(F)F)cc2Cl)ccc1[N+](=O)[O-] | inactive | inactive | inactive |  | inactive | inactive | inactive | inactive | inactive | inactive | inactive | inactive |  | inactive | inactive | inactive | inactive | inactive |  | 
O=S(=O)(O)OOS(=O)(=O)O | inactive | inactive | inactive |  |  | inactive | inactive | inactive | inactive | inactive |  | inactive |  |  |  | inactive | inactive | inactive |  | 
CN(C)NC(=O)CCC(=O)O | inactive | inactive | inactive |  |  |  | inactive | inactive | inactive | inactive | inactive | inactive |  |  |  | inactive |  | inactive |  | 
N#Cc1cccc(C#N)c1 | inactive | inactive | inactive |  |  |  | inactive | inactive | inactive | inactive | inactive | inactive |  |  |  | inactive |  | inactive |  | 
CNC(=O)Oc1cccc2ccccc12 |  | inactive | inactive | inactive | inactive | inactive | inactive | inactive | inactive | inactive | inactive | inactive | inactive | inactive | inactive |  |  |  |  | 
